# Assay outcomes from PubChem BioAssay.
# The list is not random: actives were taken first. Their share in the collection is about 4.8%.
# USP1-UAF1 inh = USP1/UAF1 (human) deubiquitinase inhibition; O94782; recombinant USP1/UAF1, Ub-Rhodamine cleavage fluorescence; Potency, µM (doses to about 57.1 µM), without a hit: top-dose activity change, negative = inhibition, actives largely listed as inhibitors; 390,000 tested, 0.23% active; further: potency means the concentration at half of the fitted maximal effect; on the % scale 0 is the no-effect control and ±100 the full control effect; nearly all actives have a fitted effect of over 60% in size
#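 Step one: compound is pinned into 1nM USP1/UAF1 in HEPES pH 7.8 buffer with TCEP. Step two: 15 min room-temperature incubation. Step three: Ub-Rho (150nM final) starts cleavage, tracked by fluorescence over six one-minute reads.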
# ATXN2 expr inh = ATXN2 expression inhibition. Potency, µM (series often up to 57 µM), for the others: at the highest dose activity change, negative = inhibition, most hits filed as inhibitors. HEK-293 ATXN2-luciferase reporter, luminescence, 24 h. AID 1745845. 360,000 tested, 0.72% active; further: potency means the concentration at half of the fitted maximal effect; on the % scale 0 is the no-effect control and ±100 the full control effect; nearly all actives have a fitted effect of over 55% in size
#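 ATXN2-luciferase reporter cells (luciferase flanked by upstream and downstream ATXN2 gene portions) were treated 24 h at 37 °C with compounds at up to 57 uM. SteadyGlo luminescence gave expression; GF-AFC fluorescence gave viability.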
# USP2a block = blocks human ubiquitin-specific protease USP2a | USP2 core, Ub-CHOP2 coupled fluorogenic reporter, 485/531 | 330,000 tested, 0.01% active | Potency, µM (series often up to 38.3 µM), for the others: at the highest dose activity change, negative = inhibition, usual class: inhibitors | O75604 | AID 463254;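 further: potency means the concentration at half of the fitted maximal effect; plate controls were DMSO wells for no effect and full inhibition by NEM control for full effect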
# Target sequence (O75604 whole entry, looked up): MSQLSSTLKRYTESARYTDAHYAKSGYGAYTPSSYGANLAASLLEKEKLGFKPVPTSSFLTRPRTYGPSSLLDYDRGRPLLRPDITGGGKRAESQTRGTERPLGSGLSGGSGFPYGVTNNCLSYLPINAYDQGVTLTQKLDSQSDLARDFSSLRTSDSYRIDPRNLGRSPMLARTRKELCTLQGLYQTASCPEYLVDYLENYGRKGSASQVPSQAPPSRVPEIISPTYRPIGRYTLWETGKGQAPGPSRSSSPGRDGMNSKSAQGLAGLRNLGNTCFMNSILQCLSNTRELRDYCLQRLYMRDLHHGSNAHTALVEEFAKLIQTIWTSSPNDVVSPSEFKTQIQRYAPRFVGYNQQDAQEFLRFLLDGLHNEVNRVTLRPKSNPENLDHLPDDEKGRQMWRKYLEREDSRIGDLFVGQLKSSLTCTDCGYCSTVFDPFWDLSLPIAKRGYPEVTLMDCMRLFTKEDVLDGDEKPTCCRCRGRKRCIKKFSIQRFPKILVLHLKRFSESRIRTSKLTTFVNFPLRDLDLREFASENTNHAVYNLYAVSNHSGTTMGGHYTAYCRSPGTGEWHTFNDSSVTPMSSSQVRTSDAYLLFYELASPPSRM
#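 USP2 core (10nM final) preincubated 30min RT with compound in 20mM Tris-HCl pH 8.0, 2mM CaCl2, 2mM beta-mercaptoethanol, 0.05% CHAPS; 25nM Ub-CHOP2 plus 25nM reporter substrate added, fluorescence (Ex485/Em531) read after 60min.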
# IL1B secr inh = blocks inflammasome-driven IL-1 beta release; THP-1 LPS/ATP IL-1B secretion, AlphaLISA, 16 h; hits give low values; activity change, % at 57.5 µM; 360,000 tested, 4.7% active; AID 743279; in the data active means activity change below about -50%; inconclusive means mostly about -30% to -49%; further: on the % scale 0 is the no-effect control and ±100 the full control effect
#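 Secreted IL-1B measured by AlphaLISA bead assay after 16 h compound exposure of THP-1 cells; compounds (final up to 57.5 uM) added 1 h before LPS (250 ng/mL) and ATP (1.25 mM) stimulation; lower signal means less secretion.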
# S2 tox = cell viability loss in ATXN counter-screen | S2 cells (HEK-293 line with an ATXN2-luciferase reporter) viability, CellTiter-Fluor protease fluorescence, 24 h | Potency, µM (doses to about 56.7 µM), hits mostly cytotoxic | 400,000 tested, 0.49% active | AID 651635; further: potency means the concentration at half of the fitted maximal effect; nearly all actives have a fitted effect of over 40% in size
# An asterisk follows results filed as active; i = inactive; ? = inconclusive; . = no result given; [ ] = another dose, or the depositor's remark. Unless noted, the call rests on the fitted dose curve; in most records, active means well fitted curve in the direction sought with a large enough effect; inconclusive means small, poorly fitted or top-dose-only effect, or another doubt; inactive means no such curve, though single readings can be large; an effect the other way counts as inactive or inconclusive.
SMILES,USP1-UAF1 inh,ATXN2 expr inh,USP2a block,IL1B secr inh,S2 tox
O=Cc1cccc(Oc2ccc([N+](=O)[O-])cc2[N+](=O)[O-])c1,?,-9%,0%,62,?
C=CCNc1ncnc2c1[nH]c1ccc(C)cc12,-23%,0%,0%,-101*,i
COC(=O)Cc1c(C)[nH]n(-c2cc(Cl)cc(Cl)c2)c1=O,-10%,?,8%,-65*,i
C(=C\c1ccc(/C=C/c2ccccc2)nn1)/c1ccccc1,.,.,4%,.,.
Cc1c(-c2ccccc2)c(-c2ccc(OCCN(C)C)cc2)n2ccccc12,-22%,-20%,.,-59*,?
C[C@@]12C=CC(=O)C=C1CC[C@@H]1[C@@H]2[C@H](O)C[C@]2(C)[C@@H]1CC[C@]2(O)C(=O)CO,.,.,.,.,i
CCN1CCN(c2cc(C)c3cc(NC(=O)/C=C/c4cccc(Cl)c4)ccc3n2)CC1,-25%,-18%,.,.,?
CC1(C)Oc2ccc3ccc(=O)oc3c2/C(=C/N)C1=O,-7%,34%,-1%,-16,i
Cc1cccc(OCC(=O)Nc2ccc3c(c2)nc(CCN2CCN(c4ccccn4)CC2)n3C)c1,-21%,14µM*,4%,?,?
O=C(NCCC(=O)N(CCc1ccccc1)Cc1ccccc1)c1ccc([N+](=O)[O-])cc1,-21%,-3%,3%,-14,i
C=CCN1C(=O)NC(c2ccc(OC)cc2)(C(F)(F)F)S/C1=C(\C#N)c1nnc(N2CCOCC2)n1-c1ccccc1 (centres undefined),-15%,-11%,2%,-52*,i
COc1cc(-c2cc3nc(NCCc4ccc(S(N)(=O)=O)cc4)ccn3n2)cc(OC)c1OC,.,10%,.,-50*,i
Cc1cc(C2=NNC(=NC3CCCCC3)SC2)c(C)n1-c1c(C)n(C)n(-c2ccccc2)c1=O,-17%,.,-10%,-4,?
COc1ccc(/C=C2/CCC(CN3CCOCC3)C2=O)cc1 (centres undefined),-23%,6.7µM*,.,-103*,?
COc1cc(-c2coc3c(C(=O)NCc4ccc(N(C)C)cc4)cccc23)ccc1O,.,?,.,-53*,?
CCOc1ccc2[nH]c3c(NCCC(C)C)ncnc3c2c1,-18%,?,-1%,-68*,i
N#CC1=C(N)N2C(=C(C#N)C1c1ccc(Br)cc1)Nc1ccccc12 (centres undefined),-22%,?,2%,?,.
O=C(CC(c1ccccc1)c1ccccc1O)NCCc1ccccc1 (centres undefined),?,-14%,1%,-51*,i
Cc1ccc(C(=O)N/C(=C\c2ccc(-c3ccc(Br)cc3)o2)C(=O)NCCCN(C)C)cc1,-11%,10µM*,-1%,-77*,32µM*
CCN(CC)c1ccc2cc(-c3nc4ccccc4[nH]3)c(=O)oc2c1,-20%,-75%,?,5,.
O=C(NNC(=O)c1ccccc1OCc1ccc(F)cc1)c1ccccc1O,-13%,16µM*,0%,37,?
Cc1ccc2sc(N(CCCN(C)C)C(=O)c3ccc(S(=O)(=O)N4CCOCC4)cc3)nc2c1C,-5%,-1%,-2%,?,i
CN(Cc1cnc2ccccn12)C1CCN(c2cccc(NC(=O)c3cccnc3)c2)CC1,.,.,.,.,i
Cc1onc(-c2ccccc2Cl)c1C(=O)N1CCCCC1,-12%,18%,4%,13,i
Cc1sc2ncnc(NCc3ccccc3)c2c1C,-15%,?,-1%,-68*,i
SMILES,USP1-UAF1 inh,ATXN2 expr inh,USP2a block,IL1B secr inh,S2 tox
COc1cc(O)c(C(=O)CC(=O)c2ccncc2)c(OC)c1,?,-7%,.,-6,i
CCc1nc2cc(C(=O)NC3CCOC(C)(C)C3)cc(NC(=O)c3ccccc3OC)c2n1C (centres undefined),.,.,.,.,i
COC[C@@H](c1ccc(C(F)(F)F)cc1)N1CCN(C2(C)CCN(C(=O)c3c(C)ncnc3C)CC2)C[C@H]1C,.,-11%,.,.,i
CCOC(=O)N1CCN(S(=O)(=O)c2ccc(OCC(=O)OC)c(Cl)c2)CC1,-17%,1%,-7%,-91*,i
COc1ccc(CN2CCCC(Cn3cc(C(=O)N4CCCC4)nn3)C2)c(O)c1 (centres undefined),.,.,.,.,i
CCOC(=O)c1c(-c2ccccc2)oc2ccc(O)c(CN3CCCC3)c12,-9%,.,-12%,-60*,.
COc1cccc(/C=C2\SC(=O)N(CC(=O)NC3C=CS(=O)(=O)C3)C2=O)c1 (centres undefined),-17%,.,1%,-99*,?
O=C(COC(=O)c1ccc([N+](=O)[O-])s1)Nc1ccc(Cl)cn1,-20%,.,4%,0,i
C(=N\Nc1nc2ccccc2[nH]1)/c1cccs1,-10%,52%,0%,-71*,i
Cc1cc(Br)c(NC(=O)COn2nnc3ccc(S(C)(=O)=O)cc32)c(Br)c1,-6%,1%,0%,-65*,i
Cc1ccccc1OCC(=O)OCC(=O)NC1CCCC1,-21%,.,.,13,i
CC1=C(/C=C/C(C)=C/C=C/C(C)=C\C(=O)O)C(C)(C)CCC1,8%,3%,.,17,i
CCOC(=O)NCc1ccc(Cl)c(Cl)c1,-23%,-30%,0%,16,?
CCC1(c2ccc(Cl)cc2)NC(=O)N(CC(=O)NCc2ccc(F)cc2)C1=O (centres undefined),-7%,-1%,3%,-53*,i
COc1cc(S(=O)(=O)Nc2ccc(C)cc2)ccc1NC(=O)c1ccncc1,-26%,-9%,6%,10,i
N#C/C(=C/c1ccco1)C(N)=S,-18%,-4%,1%,2,i
CCOC(=O)N1CCN(S(=O)(=O)c2ccc(OC)c(Cl)c2)CC1,-1%,0%,0%,2,i
N#CC1=C(N)OC2=C(CCc3ccccc32)C1c1ccccc1Cl (centres undefined),-19%,-36%,2%,-73*,i
Cc1ccc(NC(=O)CSc2ncc3c(n2)-c2ccccc2N(C)S3(=O)=O)c(Cl)c1,-24%,.,.,.,.
O=C1ON=C(c2ccccc2)/C1=C/c1ccccc1,-15%,.,-2%,-75*,i
CN(Cc1ccccc1)c1ccc(C(CC(N)=O)NC(=O)c2ccccc2)cc1[N+](=O)[O-] (centres undefined),23%,?,-4%,22,?
O=C(NCc1nnc2n1CCN(C(=O)/C=C/c1ccccc1)CC2)c1cccc(F)c1,.,.,.,.,i
O=C(c1ccc2c3c(cccc13)CC2)C1CCCN(Cc2cccnc2)C1 (centres undefined),-14%,?,-4%,-78*,?
Cc1cc(C)c(O)c(-c2cc(C(=O)Nc3ccc(S(=O)(=O)N4CCOCC4)cc3)[nH]n2)c1,3%,18µM*,-14%,-86*,?
Cc1cccc(C(=O)Nc2ccc(C(=O)c3ccccc3)cc2)c1,-16%,-22%,.,-80*,i
CCCCCCCCCc1nc2sc3c(c2c(=O)n1NC(=O)c1ccc([N+](=O)[O-])cc1)CC(C)(C)OC3,-24%,?,-1%,1,i
COc1cc(/C=C/C(=O)c2cccc([N+](=O)[O-])c2)cc(OC)c1OC,-20%,0%,0%,-61*,?
